Cytotoxicity call data for 64 compounds are collected here from the antibiotic and cytotoxicity screens of Wong et al. (2023).

The whole screen tested about 39,000 compounds, of which about 1,500 (3.8%) were called active. The sample as a whole holds a higher share of actives than the screen did.

The assay has as its system HSkMC (human skeletal muscle cells). Briefly: cytotoxicity call (relative viability < 0.9). The following applies: 10 µM.
As for `O=C(O)CSCC(=O)N1CCCCC1`, the cytotoxicity call is “inactive”. With `COc1ccccc1C#Cc1ccc2c(c1)O[C@@H](CN(C)Cc1ccncc1)[C@H](C)CN([C@H](C)CO)S2(=O)=O`, the cytotoxicity call was “active”. As to `C[C@@H]1CN([C@H](C)CO)C(=O)c2cc(NC(=O)Nc3ccc(C(F)(F)F)cc3)ccc2O[C@H]1CN(C)Cc1ccc(Oc2ccccc2)cc1`, the cytotoxicity call was “inactive”.

Regarding `C[C@@H]1CN([C@H](C)CO)C(=O)c2cc(NC(=O)Cc3cn(C)c4ccccc34)ccc2O[C@H]1CN(C)Cc1ccc(Cl)c(Cl)c1`, the cytotoxicity call was “active”.

For the compound `C[C@@H]1CCCCO[C@H](CN(C)S(=O)(=O)c2cccs2)[C@@H](C)CN([C@H](C)CO)C(=O)c2cc(NC(=O)C3CCCCC3)ccc2O1`, the cytotoxicity call is “inactive”. For the compound `COc1cccc(S(=O)(=O)N2C[C@H](O)COC[C@H]3O[C@H](CC(=O)N4CCN(C)CC4)CC[C@@H]32)c1`, the cytotoxicity call is “inactive”. On to `COc1ccc(S(=O)(=O)Nc2cccc3c2O[C@@H](CN(C)C(=O)Nc2c(C)noc2C)[C@@H](C)CN([C@H](C)CO)C3=O)cc1`, for which the cytotoxicity call is “inactive”.

For `C[C@@H]1CN([C@H](C)CO)C(=O)c2cc(NC(=O)Nc3ccc(C(F)(F)F)cc3)ccc2O[C@@H]1CN(C)Cc1ccc(Oc2ccccc2)cc1`, the cytotoxicity call was “active”.

Turning to `C[C@@H]1CN([C@H](C)CO)C(=O)Cc2cc(NS(=O)(=O)c3ccc(Cl)cc3)ccc2O[C@H]1CN(C)Cc1ccc(-c2ccccc2)cc1`, the cytotoxicity call was “active”. As to `C[C@H](CO)N1C[C@H](C)[C@@H](CN(C)C(=O)c2ccc3c(c2)OCO3)Oc2ncc(C#CCN(C)C)cc2C1=O`, the cytotoxicity call was “inactive”. Regarding `C[C@H]1CN([C@@H](C)CO)C(=O)c2ccccc2-c2ccccc2CO[C@H]1CN(C)Cc1ccc(C(F)(F)F)cc1`, the cytotoxicity call was “inactive”.

Turning to `[O-][NH2+]N1CCCCC1`, the cytotoxicity call is “inactive”. The same measure for `C[C@@H]1CN([C@H](C)CO)C(=O)c2cc(NS(=O)(=O)c3ccccc3)ccc2O[C@@H]1CN(C)Cc1ccc(-c2ccccc2)cc1`: “inactive”.

`NC(=O)CC(N)=S`: the cytotoxicity call was “inactive”. As to `COc1ccc(NC(=O)N(C)C[C@H]2Oc3ccc(NC(=O)Nc4ccc(C(F)(F)F)cc4)cc3C(=O)N([C@@H](C)CO)C[C@@H]2C)cc1`, the cytotoxicity call is “inactive”.

Consider `C[C@@H]1CCCCO[C@@H](CN(C)Cc2ccc(Cl)c(Cl)c2)[C@@H](C)CN([C@H](C)CO)C(=O)c2cc(NS(=O)(=O)c3ccc(F)cc3)ccc2O1`, for which the cytotoxicity call was “inactive”.

For the compound `CCOC(=O)c1c(CN2CCN(c3ccccc3)CC2)n(C2CCCCC2)c2cc(Br)c(O)cc12`, the cytotoxicity call is “active”.

Consider `Cc1noc(C)c1NC(=O)N(C)C[C@H]1Oc2ccc(NC(=O)NC(C)C)cc2C(=O)N([C@H](C)CO)C[C@@H]1C`, for which the cytotoxicity call is “inactive”. In the case of `C[C@H](CO)N1C[C@H](C)[C@H](CN(C)Cc2ccc(Cl)c(Cl)c2)Oc2ccc(NC(=O)Nc3ccc4c(c3)OCO4)cc2CC1=O`, the cytotoxicity call was “active”. On to `Nc1nc(=O)n([C@@H]2CS[C@H](CO)O2)cc1F`, for which the cytotoxicity call was “inactive”. The same measure for `Cc1ccc(S(=O)(=O)Nc2ccc3c(c2)CC(=O)N([C@H](C)CO)C[C@@H](C)[C@H](CN(C)Cc2ccc(Oc4ccccc4)cc2)O3)cc1`: “active”. With `Nc1ncnc2c1ncn2[C@H]1O[C@@H](CO)[C@H](O)[C@@H]1S` the entry was “inactive”. The same measure for `CCS(=O)(=O)Nc1ccc2c(c1)CC(=O)N2`: “inactive”; for `CC(=O)/C(C)=N/O`: “inactive”; for `COc1ccc(S(=O)(=O)N(C)C[C@@H]2OCCCC[C@H](C)Oc3ccc(NC(=O)Nc4ccc(C(F)(F)F)cc4)cc3C(=O)N([C@@H](C)CO)C[C@H]2C)cc1`: “inactive”. On to `C[C@@H]1CCCCO[C@H](CN(C)C(=O)C2CCCCC2)[C@H](C)CN([C@@H](C)CO)C(=O)c2cc(NS(=O)(=O)c3ccc(Cl)cc3)ccc2O1`, for which the cytotoxicity call was “active”. The same measure for `C[C@H](CO)N1C[C@H](C)[C@H](CN(C)Cc2ccncc2)Oc2c(NC(=O)Nc3cccc4ccccc34)cccc2C1=O`: “inactive”; for `COc1cc(C2c3cc4c(cc3C(OC3OC5COC(C)OC5C(O)C3O)C3COC(=O)C23)OCO4)cc(OC)c1O` (centres undefined): “inactive”; for `CCC[C@@H](O)C#Cc1cnc2c(c1)C(=O)N([C@H](C)CO)C[C@H](C)[C@H](CN(C)S(C)(=O)=O)O2`: “inactive”.

Consider `C[C@H]1CN([C@@H](C)CO)C(=O)c2cc(NC(=O)NC3CCCCC3)ccc2O[C@H]1CN(C)Cc1ccc(-c2ccccc2)cc1`, for which the cytotoxicity call is “inactive”. As for `C[C@H](CO)N1C[C@H](C)[C@@H](CN(C)C(=O)Nc2ccc3c(c2)OCO3)Oc2ccc(NC(=O)CCN3CCOCC3)cc2C1=O`, the cytotoxicity call was “inactive”. `Cc1noc(C)c1NC(=O)Nc1ccc2c(c1)CC(=O)N([C@H](C)CO)C[C@@H](C)[C@H](CN(C)S(=O)(=O)c1cccs1)O2`: the cytotoxicity call is “inactive”. For `C[C@@H]1CN([C@@H](C)CO)C(=O)c2cccc(NC(=O)c3cnccn3)c2O[C@@H]1CN(C)S(=O)(=O)c1ccc(Cl)cc1`, the cytotoxicity call is “inactive”. With `COc1ccc(S(=O)(=O)Nc2ccc3c(c2)C(=O)N([C@H](C)CO)C[C@@H](C)[C@@H](CN(C)Cc2ccc(C(F)(F)F)cc2)OCCCC[C@@H](C)O3)cc1` the entry was “active”; with `C[C@@H]1CN([C@@H](C)CO)C(=O)c2cc(NC(=O)CCCCCC(=O)Nc3ccccc3N)ccc2O[C@@H]1CN(C)Cc1ccc(-c2ccccc2)cc1`, “inactive”. As for `C[C@@H]1CN([C@@H](C)CO)C(=O)c2cccc(NC(=O)Nc3ccccc3)c2O[C@H]1CN(C)Cc1ccc(C(=O)Nc2ccccc2N)cc1`, the cytotoxicity call is “inactive”. Consider `COc1ccc(NC(=O)Nc2ccc3c(c2)C(=O)N([C@@H](C)CO)C[C@@H](C)[C@@H](CN(C)Cc2ccc(Cl)c(Cl)c2)OCCCC[C@H](C)O3)cc1`, for which the cytotoxicity call was “inactive”. As for `CN(C)c1ncnc2c1ncn2[C@H]1O[C@@H](CO)[C@@H](N)[C@@H]1O`, the cytotoxicity call was “inactive”. Regarding `C[C@@H]1CCCCO[C@@H](CN(C)C(=O)Nc2cccc3ccccc23)[C@H](C)CN([C@@H](C)CO)C(=O)c2cc(NS(=O)(=O)c3cn(C)cn3)ccc2O1`, the cytotoxicity call was “inactive”. Regarding `C[C@H]1CN([C@@H](C)CO)C(=O)c2cccc(NS(=O)(=O)c3cn(C)cn3)c2O[C@H]1CN(C)S(=O)(=O)c1ccc(F)cc1`, the cytotoxicity call is “inactive”. The same measure for `COc1ccc(NC(=O)Nc2ccc3c(c2)C(=O)N([C@H](C)CO)C[C@@H](C)[C@H](CN(C)C(=O)Nc2c(C)noc2C)OCCCC[C@@H](C)O3)cc1`: “inactive”.

`O=C(Nc1cccc2cccnc12)[C@H]1[C@@H](c2ccc(Br)cc2)CC(=O)N1C(=O)OCc1ccccc1`: the cytotoxicity call was “inactive”. Consider `CO[C@H]1CN(C)C(=O)c2cc(NS(=O)(=O)c3cn(C)cn3)ccc2OC[C@@H](C)N(Cc2cccc(F)c2)C[C@H]1C`, for which the cytotoxicity call is “inactive”. Turning to `C[C@H](CO)N1C[C@H](C)[C@@H](CN(C)Cc2ccc(Cl)c(Cl)c2)Oc2ccc(NS(=O)(=O)c3ccc(F)cc3)cc2CC1=O`, the cytotoxicity call was “inactive”. The same measure for `CC(=O)N1[C@@H](CO)[C@H](c2ccccc2)[C@@H]1CNC(=O)CN1CCOCC1`: “inactive”; for `CO[C@@H]1CN(C)C(=O)c2cc(NS(C)(=O)=O)ccc2OC[C@@H](C)N(C(=O)C2CCOCC2)C[C@@H]1C`: “inactive”; for `CC1CC(OC(=O)C(O)c2ccccc2)CC(C)(C)C1` (centres undefined): “inactive”.

`COc1ccc(CN(C)C[C@H]2Oc3c(NC(=O)c4ccc(-c5nccs5)cc4)cccc3C(=O)N([C@H](C)CO)C[C@@H]2C)cc1`: the cytotoxicity call is “inactive”. As to `Cc1noc(C)c1S(=O)(=O)Nc1ccc2c(c1)C(=O)N([C@H](C)CO)C[C@H](C)[C@H](CN(C)C(=O)Nc1cccc3ccccc13)OCCCC[C@@H](C)O2`, the cytotoxicity call was “inactive”. The same measure for `C[C@H]1CCCCO[C@@H](CN(C)S(=O)(=O)c2ccccc2)[C@@H](C)CN([C@@H](C)CO)C(=O)c2cc(NC(=O)Nc3ccc(C(F)(F)F)cc3)ccc2O1`: “inactive”; for `CN(C)CCN1CC2(CCN(C(=O)c3cnccn3)CC2)OCC1=O`: “inactive”. Turning to `Cn1cnc(CCNC(=O)C[C@H]2CC[C@@H]3[C@H](COC[C@H](O)CN3C(=O)Nc3ccc(C(F)(F)F)cc3)O2)c1`, the cytotoxicity call was “inactive”.

Turning to `CNC1CCC(c2ccc(Cl)c(Cl)c2)c2ccccc21.Cl` (centres undefined), the cytotoxicity call is “active”. Take `CC(=O)O.Cc1c(-c2ccc(O)cc2)n(Cc2ccc(OCCN3CCCCCC3)cc2)c2ccc(O)cc12`: the cytotoxicity call was “inactive”. For the compound `C[C@@H]1CN([C@@H](C)CO)C(=O)c2cc(NC(=O)Nc3cccc4ccccc34)ccc2O[C@@H]1CN(C)C(=O)Nc1cccc2ccccc12`, the cytotoxicity call is “active”.

For the compound `C[C@@H]1CN([C@@H](C)CO)C(=O)c2cc(NS(=O)(=O)c3ccc(F)cc3)ccc2O[C@H]1CN(C)Cc1ccc(-c2ccccc2)cc1`, the cytotoxicity call is “inactive”. In the case of `C[C@@H]1CN([C@H](C)CO)S(=O)(=O)c2ccc(-c3cncnc3)cc2O[C@H]1CN(C)C(=O)Cc1ccncc1`, the cytotoxicity call was “inactive”. The same measure for `C[C@@H]1CN([C@@H](C)CO)S(=O)(=O)c2ccc(C#CC3CC3)cc2O[C@@H]1CN(C)C(=O)c1cccc(F)c1`: “inactive”; for `Cc1noc(C)c1NC(=O)Nc1ccc2c(c1)C(=O)N([C@@H](C)CO)C[C@H](C)[C@H](CN(C)C(=O)NC(C)C)O2`: “inactive”; for `COc1ccc(NC(=O)Nc2ccc3c(c2)C(=O)N([C@@H](C)CO)C[C@@H](C)[C@@H](CN(C)C(=O)Nc2cccc4ccccc24)O3)cc1`: “active”.

As for `CC1=C(C)C(=O)C(C(CCCCCC(=O)O)c2ccccc2)=C(C)C1=O` (centres undefined), the cytotoxicity call was “inactive”.

On to `CC(C)[C@@H](N)c1ncnn1C`, for which the cytotoxicity call was “inactive”. Consider `C[C@@H]1CN([C@H](C)CO)C(=O)Cc2cc(NC(=O)Nc3ccc(C(F)(F)F)cc3)ccc2O[C@@H]1CN(C)C(=O)Nc1ccc(F)cc1`, for which the cytotoxicity call is “inactive”. Turning to `Cc1nnc(SCC2=C(C(=O)[O-])N3C(=O)C(NC(=O)Cn4cnnn4)C3SC2)s1.[Na+]` (centres undefined), the cytotoxicity call was “inactive”.
